The text below walks through data of PubChem BioAssay (EPA / NIEHS).

Inconclusive results are not listed. Active and inactive are the calls of the source. How the source made its calls: active means hit-call score of the fitted dose curve at least 0.9, where 1 is the maximum; inconclusive means response in the unintended direction; inactive means score below 0.9.

The AC50 is the concentration at which the activity in the assay is half-maximal.

A short description of this test: Tanguay_ZF_120hpf_JAW_legacy: (Legacy) Oregon State University Tanguay Lab 120 Hour Post-fertilization zebrafish Assay for Jaw Malformation (AID 2283638).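 On AC50: active means more embryos with jaw malformation than DMSO controls.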 As for the experimental part: Tanguay_ZF_120hpf_legacy is a whole embryo, multiplexed endpoint assay using zebrafish larvae exposed for 120 hours post fertilization on a 96-well plate.Tanguay_ZF_120hpf_JAW_legacy is one of one assay component(s) measured or calculated from the Tanguay_ZF_120hpf_legacy assay. It is designed to make measurements of zebrafish development as detected with brightfield microscopy of developing zebrafish embryos.Data from the assay component Tanguay_ZF_120hpf_JAW_legacy was analyzed into 1 assay endpoints. This assay endpoint, Tanguay_ZF_120hpf_JAW_legacy, was analyzed in the positive analysis fitting direction relative to DMSO as the negative control and baseline of activity. Using a type of morphology reporter, gain-of-signal activity can be used to understand changes in developmentals as they relate to the whole embryo. To generalize the intended target to other relatable targets, this assay endpoint is annotated to the zebrafish development intended target family, where the subfamily is embryonic jaw development.
Zebrafish husbandry: Tropical 5D wild-type adult zebrafish were housed in at an approximate density of 1000 per 100 gallon tank at the Sinnhuber Aquatic Research Laboratory, Oregon State University, Corvallis, OR. Each tank was kept at standard laboratory conditions of 28C on a 14-h light/10-h dark photoperiod in fish water consisting of reverse osmosis water supplemented with a commercially available salt (Instant Ocean). Spawning funnels were placed into the tanks the night prior, and embryos were collected and staged. To increase bioavailability, the chorion was enzymatically removed using pronase (63.6mg/ml, >/= 3.5U/mg, Sigma-Aldrich: P5147) at 4 hours post fertilization (hpf) using a custom automated dechorionator.Chemical exposures: Six hpf dechorionated embryos were placed 1 embryo per well in a 96-well plate prefilled with 90 ul of EM using automated embryo placement systems (AEPS). Ten microliters of each row of dilution plate 2 was added to 2 exposure plates. The final DMSO concentration used was 0.64% (vol/vol). Thirty-two embryos were also exposed to 5uM trimethyltin chloride (positive control). Plates were sealed to prevent evaporation and foil covered to reduce light exposure and kept in a 28C incubator. Embryos were statically exposed until 120 hpf. At 24 hpf, embryos were assessed for photomotor response using a custom photomotor response analysis tool (PRAT) and for developmental toxicity endpoints (MO24: mortality at 24 hpf, DP: developmental progression, SM: spontaneous movement, and NC: notochord distortion). At 120 hpf, locomotor activity was measured using Viewpoint Zebralab and assessed for 18 endpoints. Zebrafish acquisition and analysis program (ZAAP), a custom program designed to inventory, acquire, and manage zebrafish data, was used to collect developmental endpoints as either present or absent (i.e., binary responses were recorded). If mortality occurred for an embryo (at either 24 or 120 hpf), the non-mortality endpoints were not measured.
Consider `O=P(OC(CCl)CCl)(OC(CCl)CCl)OC(CCl)CCl`, for which the concentration at half-maximal activity (AC50) is 36.3 µM (active).
As for `O=C(O)c1cccc(N(Cc2cccnc2)c2ccc(OC(F)F)c(OC(F)F)c2)c1`, the compound was called inactive.
On to `CCOc1cccc(-n2cc(C(=O)N3CCN(c4cc(C(=O)O)c5ccccc5c4)CC3)nc2-c2ccc(C)cc2)c1`, for which the call was inactive.
Same read-out and setting: for `CC(=O)OC[C@H]1O[C@@](COC(C)=O)(O[C@H]2O[C@H](COC(C)=O)[C@@H](OC(C)=O)[C@H](OC(C)=O)[C@H]2OC(C)=O)[C@@H](OC(C)=O)[C@@H]1OC(C)=O` the value was “inactive”; for `CCCCC(CC)COC(=O)CCCCCCCCC(=O)OCC(CC)CCCC` (stereo not given), “inactive”.
The same measure, in the same setting: to `CCc1cc(SCc2sc(-c3ccc(C(F)(F)F)cc3)nc2CN2CCN(c3ccc(OC)cc3)CC2)ccc1OCC(=O)O` belongs “inactive”; to `CCCC(=O)OCC`, “inactive”.
The same measure, in the same setting: to `CC[C@H](C)C(=O)O[C@H]1C[C@@H](C)C=C2C=C[C@H](C)[C@H](CC[C@@H]3C[C@@H](O)CC(=O)O3)[C@H]21` belongs “inactive”; to `C1=CCCC=CCCC=CCC1`, “inactive”.
`CCCCC(CC)COC(=O)c1ccc(C(=O)OCC(CC)CCCC)cc1` (stereo not given): the compound was called inactive.
Same read-out and setting: to `CN(C)c1ccc(Cc2ccc(N(C)C)cc2)cc1` belongs “inactive”; to `C[C@](N)(Cc1ccc(O)c(O)c1)C(=O)O`, “inactive”.
The same measure, in the same setting: for `On1ccccc1=S` the value was “inactive”; for `Clc1nc(Cl)c(Cl)c(Cl)c1Cl`, “inactive”.
Still for that read-out and setting: to `COC(=O)c1ccccc1O` belongs “inactive”.
With `O=C(O)c1cccc(Oc2ccccc2)c1`, the call was inactive.
Still for that read-out and setting: to `CC(C)CCCCCCCOC(=O)CCCCC(=O)OCCCCCCCC(C)C` belongs “inactive”.
The same measure, in the same setting: to `CCOC(=O)CC(CC(=O)OCC)(OC(C)=O)C(=O)OCC` belongs “inactive”; to `CCCCCCc1ccc(O)cc1O`, “inactive”; to `COc1cccc(-c2ccc(/C=C\CN3CCCCCC3)cc2Cl)c1`, “inactive”.
For `Oc1ccc2c(c1)-c1ccccc1C2`, the half-maximal activity concentration (AC50) was 37.7 µM (active).
For `Cc1ccc(S(=O)(=O)O)cc1C`, the call was inactive.
Turning to `O=C(OC[C@H]1O[C@@H](OC(=O)c2cc(O)c(O)c(OC(=O)c3cc(O)c(O)c(O)c3)c2)[C@H](OC(=O)c2cc(O)c(O)c(OC(=O)c3cc(O)c(O)c(O)c3)c2)[C@@H](OC(=O)c2cc(O)c(O)c(OC(=O)c3cc(O)c(O)c(O)c3)c2)[C@@H]1OC(=O)c1cc(O)c(O)c(OC(=O)c2cc(O)c(O)c(O)c2)c1)c1cc(O)c(O)c(OC(=O)c2cc(O)c(O)c(O)c2)c1`, the call was inactive.
In the case of `Cn1c(=O)c2c(ncn2C)n(C)c1=O`, the outcome was inactive.
For the compound `COc1ccc2sc(C(=O)Nc3nnn[nH]3)c(OC(C)C)c2c1`, the outcome was inactive.
`Nc1ccc(Nc2ccccc2)cc1`: the AC50 is 27.2 µM (active).
On to `CCCCCCCCCCCCCCCO`, for which the result was inactive.
On to `Nc1cccc(N)c1`, for which the compound was classed as inactive.
For the compound `CCC(C)(C)C(=O)O[C@H]1C[C@@H](C)C=C2C=C[C@H](C)[C@H](CC[C@@H]3C[C@@H](O)CC(=O)O3)[C@H]21`, the AC50 was 0.766 µM (active).
`CC(=O)OCCC(C)C`: the compound was called inactive.
The same measure, in the same setting: for `CC(C)=CCCC(C)=CC=O` the value was “inactive”.
With `CCn1nc(Cc2ccccc2)cc1C1CCN(C[C@H]2C[C@H](N(C)[C@@H](C(=O)O)C(C)C)C[C@@H]2c2cccc(F)c2)CC1`, the result was inactive.
On the same count and under the same terms, to `CCN(C(=O)c1cc(C)cc(OC[C@H](C)Nc2ccncc2)c1)C(C)C` belongs “inactive”.
As for `CC(C)CCO`, the compound was called inactive.
Same read-out and setting: for `O=C(CCCCCCCCc1cccnc1)N1CCC(C=C(c2ccccc2)c2ccccc2)CC1` the value was “inactive”.
On the same count and under the same terms, for `O=c1n(CC2CO2)c(=O)n(CC2CO2)c(=O)n1CC1CO1` (stereo not given) the value was “inactive”.
Still for that read-out and setting: to `CNS(=O)(=O)c1cc(C(=O)N2CCC(CCN3C4CCC3CC(n3c(C)nc5ccccc53)C4)(c3cccc(F)c3)CC2)c(Cl)cc1F` (stereo not given) belongs “inactive”; to `Cc1ccc(C)c(O)c1`, “inactive”; to `CCNc1ccccc1`, “inactive”.
As to `CN(C)c1ccc(N=NS(=O)(=O)O)cc1`, the result was inactive.
